# Test results: PubChem BioAssay AID1159580 (chemical genetic matrix, 2015)
# Out of some 5,500 compounds screened, about 2,000 (36%) were called active. About 18% were inconclusive and are not listed. This is one part of the list. A number with no mark means an inactive call. Cut-off read from the data, not from the text of the source: active = normalized growth mostly below about 0.91 (no sharp cut-off); inconclusive = no clear call, values can overlap the other calls; inactive = mostly above about 0.92.
# Experiment: chemical genetic growth profiling, strain panel (AID 1159580);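 note: tested at 20 µM; growth read once vehicle control cultures reached saturation at 30 °C; 1 = growth at the plate median or of vehicle wells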
# Conditions: growth OD
# [1] = S. cerevisiae deletion strains, locus YDL101C, strain DUN1, stronger effect = lower value
# [2] = S. cerevisiae deletion strains, locus YHR030C, strain SLT2, stronger effect = lower value
# [3] = S. cerevisiae deletion strains, locus YHR079C, strain IRE1, stronger effect = lower value
# [4] = S. cerevisiae deletion strains, locus YJL095W, strain BCK1, stronger effect = lower value
# [5] = S. cerevisiae deletion strains, locus YJR066W, strain TOR1, stronger effect = lower value
# [6] = S. cerevisiae deletion strains, locus YLR113W, strain HOG1, stronger effect = lower value
# [7] = S. cerevisiae deletion strains, locus YNL183C, strain NPR1, stronger effect = lower value
# [8] = S. cerevisiae deletion strains, locus YOR231W, strain MKK1, stronger effect = lower value
# [9] = S. cerevisiae deletion strains, locus YPL256C, strain CLN2, stronger effect = lower value
smiles,measurement,setting,value
N/C(=N/OC(=O)Nc1ccccc1)c1ccc(C2SCCS2)cc1,normalized growth,"S. cerevisiae deletion strains, locus YAL013W, strain DEP1, stronger effect = lower value",0.889 (active)
same,normalized growth,"S. cerevisiae deletion strains, locus YBR229C, strain ROT2, stronger effect = lower value",0.892 (active)
same,normalized growth,[1],0.753 (active)
same,normalized growth,"S. cerevisiae deletion strains, locus YDL134C, strain PPH21, stronger effect = lower value",0.972
same,normalized growth,"S. cerevisiae deletion strains, locus YDR150W, strain NUM1, stronger effect = lower value",0.851
same,normalized growth,"S. cerevisiae deletion strains, locus YEL061C, strain CIN8, stronger effect = lower value",0.833 (active)
same,normalized growth,"S. cerevisiae deletion strains, locus YGR078C, strain PAC10, stronger effect = lower value",0.879 (active)
same,normalized growth,"S. cerevisiae deletion strains, locus YGR229C, strain SMI1, stronger effect = lower value",1.01
same,normalized growth,[2],0.343 (active)
same,normalized growth,"S. cerevisiae deletion strains, locus YHR087W, strain rtc3, stronger effect = lower value",0.829 (active)
same,normalized growth,"S. cerevisiae deletion strains, locus YJR043C, strain POL32, stronger effect = lower value",0.89 (active)
same,normalized growth,"S. cerevisiae deletion strains, locus YJR075W, strain HOC1, stronger effect = lower value",0.772 (active)
same,normalized growth,"S. cerevisiae deletion strains, locus YKL190W, strain CNB1, stronger effect = lower value",0.924 (active)
same,normalized growth,"S. cerevisiae deletion strains, locus YLR039C, strain RIC1, stronger effect = lower value",0.767 (active)
same,normalized growth,"S. cerevisiae deletion strains, locus YLR085C, strain ARP6, stronger effect = lower value",0.39 (active)
same,normalized growth,"S. cerevisiae deletion strains, locus YLR262C, strain YPT6, stronger effect = lower value",0.759 (active)
same,normalized growth,"S. cerevisiae deletion strains, locus YML094W, strain GIM5, stronger effect = lower value",0.801 (active)
same,normalized growth,"S. cerevisiae deletion strains, locus YMR219W, strain ESC1, stronger effect = lower value",0.884 (active)
same,normalized growth,"S. cerevisiae deletion strains, locus YMR263W, strain SAP30, stronger effect = lower value",0.87 (active)
same,normalized growth,"S. cerevisiae deletion strains, locus YMR307W, strain GAS1, stronger effect = lower value",0.557 (active)
same,normalized growth,"S. cerevisiae deletion strains, locus YNL153C, strain GIM3, stronger effect = lower value",0.652 (active)
same,normalized growth,"S. cerevisiae deletion strains, locus YNL298W, strain CLA4 (second series), stronger effect = lower value",0.797 (active)
same,normalized growth,"S. cerevisiae deletion strains, locus YNL322C, strain KRE1, stronger effect = lower value",0.991
same,normalized growth,"S. cerevisiae deletion strains, locus YNR030W, strain Alg12, stronger effect = lower value",0.81 (active)
same,normalized growth,"S. cerevisiae deletion strains, locus YPL055C, strain LGE1, stronger effect = lower value",0.694 (active)
same,normalized growth,"S. cerevisiae deletion strains, locus YPR135W, strain CTF4, stronger effect = lower value",0.436 (active)
same,normalized growth,"S. cerevisiae strains, strain wild type, stronger effect = lower value",0.988
N/C(=N/O)c1ccc(Oc2ccc(C3SCCS3)cc2)c([N+](=O)[O-])c1,normalized growth,"S. cerevisiae deletion strains, locus YAR019C, strain CDC15, stronger effect = lower value",1.01
same,normalized growth,"S. cerevisiae deletion strains, locus YBL105C, strain PKC1, stronger effect = lower value",0.992
same,normalized growth,"S. cerevisiae deletion strains, locus YBR135W, strain CKS1, stronger effect = lower value",0.979
same,normalized growth,"S. cerevisiae deletion strains, locus YBR136W, strain MEC1, stronger effect = lower value",1.01
same,normalized growth,"S. cerevisiae deletion strains, locus YBR160W, strain CDC28, stronger effect = lower value",0.997
same,normalized growth,"S. cerevisiae deletion strains, locus YDL017W, strain CDC7, stronger effect = lower value",0.992
same,normalized growth,"S. cerevisiae deletion strains, locus YDL028C, strain MPS1, stronger effect = lower value",1.01
same,normalized growth,[1],0.991
same,normalized growth,"S. cerevisiae deletion strains, locus YDL108W, strain KIN28, stronger effect = lower value",0.99
same,normalized growth,"S. cerevisiae deletion strains, locus YDL132W, strain cdc53, stronger effect = lower value",0.973
same,normalized growth,"S. cerevisiae deletion strains, locus YDL214C, strain PRR2, stronger effect = lower value",0.992
same,normalized growth,"S. cerevisiae deletion strains, locus YDR052C, strain DBF4, stronger effect = lower value",0.992
same,normalized growth,"S. cerevisiae deletion strains, locus YDR054C, strain cdc34, stronger effect = lower value",0.988
same,normalized growth,"S. cerevisiae deletion strains, locus YDR226W, strain ADK1, stronger effect = lower value",0.998
same,normalized growth,"S. cerevisiae deletion strains, locus YDR477W, strain SNF1, stronger effect = lower value",1.01
same,normalized growth,"S. cerevisiae deletion strains, locus YER123W, strain YCK3, stronger effect = lower value",1.01
same,normalized growth,"S. cerevisiae deletion strains, locus YER133W, strain GLC7, stronger effect = lower value",0.994
same,normalized growth,"S. cerevisiae deletion strains, locus YFL009W, strain cdc4, stronger effect = lower value",0.992
same,normalized growth,"S. cerevisiae deletion strains, locus YFL029C, strain CAK1, stronger effect = lower value",1
same,normalized growth,"S. cerevisiae deletion strains, locus YFR003C, strain YPI1, stronger effect = lower value",0.985
same,normalized growth,"S. cerevisiae deletion strains, locus YFR019W, strain FAB1, stronger effect = lower value",1.02
same,normalized growth,"S. cerevisiae deletion strains, locus YFR028C, strain CDC14, stronger effect = lower value",1
same,normalized growth,"S. cerevisiae deletion strains, locus YGR040W, strain KSS1, stronger effect = lower value",1
same,normalized growth,"S. cerevisiae deletion strains, locus YGR052W, strain FMP48, stronger effect = lower value",1.07
same,normalized growth,"S. cerevisiae deletion strains, locus YGR092W, strain DBF2, stronger effect = lower value",0.993
same,normalized growth,[2],0.874
same,normalized growth,[3],1.06
same,normalized growth,"S. cerevisiae deletion strains, locus YHR082C, strain KSP1, stronger effect = lower value",1.12
same,normalized growth,"S. cerevisiae deletion strains, locus YHR205W, strain SCH9, stronger effect = lower value",1.01
same,normalized growth,"S. cerevisiae deletion strains, locus YIL147C, strain SLN1, stronger effect = lower value",0.996
same,normalized growth,[4],1.01
same,normalized growth,"S. cerevisiae deletion strains, locus YJL128C, strain PBS2, stronger effect = lower value",0.93
same,normalized growth,"S. cerevisiae deletion strains, locus YJL157C, strain FAR1, stronger effect = lower value",1.01
same,normalized growth,"S. cerevisiae deletion strains, locus YJR016C, strain ILV3, stronger effect = lower value",0.993
same,normalized growth,"S. cerevisiae deletion strains, locus YJR066W, strain TOR1 (second series), stronger effect = lower value",1.01
same,normalized growth,[5],1.02
same,normalized growth,"S. cerevisiae deletion strains, locus YKL048C, strain ELM1, stronger effect = lower value",0.988
same,normalized growth,"S. cerevisiae deletion strains, locus YKL067W, strain YNK1, stronger effect = lower value",0.981
same,normalized growth,"S. cerevisiae deletion strains, locus YKL101W, strain HSL1, stronger effect = lower value",0.986
same,normalized growth,"S. cerevisiae deletion strains, locus YKL193C, strain SDS22, stronger effect = lower value",0.979
same,normalized growth,"S. cerevisiae deletion strains, locus YKL203C, strain TOR2, stronger effect = lower value",1.11
same,normalized growth,[6],1.02
same,normalized growth,"S. cerevisiae deletion strains, locus YLR133W, strain CKI1, stronger effect = lower value",1.01
same,normalized growth,"S. cerevisiae deletion strains, locus YLR403W, strain SFP1, stronger effect = lower value",1.05
same,normalized growth,"S. cerevisiae deletion strains, locus YML070W, strain DAK1, stronger effect = lower value",1.01
same,normalized growth,"S. cerevisiae deletion strains, locus YMR001C, strain CDC5, stronger effect = lower value",1
same,normalized growth,"S. cerevisiae deletion strains, locus YMR205C, strain PFK2 (second series), stronger effect = lower value",0.994
same,normalized growth,"S. cerevisiae deletion strains, locus YMR277W, strain FCP1, stronger effect = lower value",0.995
same,normalized growth,"S. cerevisiae deletion strains, locus YNL006W, strain LST8, stronger effect = lower value",0.988
same,normalized growth,"S. cerevisiae deletion strains, locus YNL020C, strain ARK1, stronger effect = lower value",1.03
same,normalized growth,"S. cerevisiae deletion strains, locus YNL161W, strain CBK1, stronger effect = lower value",0.981
same,normalized growth,[7],1.08
same,normalized growth,"S. cerevisiae deletion strains, locus YNL207W, strain RIO2, stronger effect = lower value",0.984
same,normalized growth,"S. cerevisiae deletion strains, locus YNL222W, strain SSU72, stronger effect = lower value",0.979
same,normalized growth,"S. cerevisiae deletion strains, locus YNL307C, strain MCK1 (second series), stronger effect = lower value",1.02
same,normalized growth,"S. cerevisiae deletion strains, locus YOL078W, strain AVO1, stronger effect = lower value",0.978
same,normalized growth,"S. cerevisiae deletion strains, locus YOL136C, strain PFK27, stronger effect = lower value",1.02
same,normalized growth,"S. cerevisiae deletion strains, locus YOR061W, strain CKA2, stronger effect = lower value",0.995
same,normalized growth,"S. cerevisiae deletion strains, locus YOR119C, strain RIO1, stronger effect = lower value",1.04
same,normalized growth,[8],1.03
same,normalized growth,"S. cerevisiae deletion strains, locus YOR329C, strain SCD5, stronger effect = lower value",0.991
same,normalized growth,"S. cerevisiae deletion strains, locus YPL031C, strain PHO85, stronger effect = lower value",0.998
same,normalized growth,"S. cerevisiae deletion strains, locus YPL153C, strain RAD53, stronger effect = lower value",0.988
same,normalized growth,"S. cerevisiae deletion strains, locus YPL204W, strain HRR25, stronger effect = lower value",1
same,normalized growth,"S. cerevisiae deletion strains, locus YPL209C, strain IPL1, stronger effect = lower value",0.984
same,normalized growth,[9],0.995
same,normalized growth,"S. cerevisiae deletion strains, locus YPR025C, strain CCL1, stronger effect = lower value",0.985
same,normalized growth,"S. cerevisiae deletion strains, locus YPR106W, strain ISR1, stronger effect = lower value",0.994
same,normalized growth,"S. cerevisiae deletion strains, locus YPR111W, strain DBF20, stronger effect = lower value",0.978
same,normalized growth,"S. cerevisiae deletion strains, strain NNK1, stronger effect = lower value",0.995
same,normalized growth,"S. cerevisiae deletion strains, strain TSCII, stronger effect = lower value",1.01
O=C(Nc1ccccc1)OCC(CN1CCCCC1)OC(=O)Nc1ccccc1 (stereo unspecified),normalized growth,[2],1
same,normalized growth,[3],1.03
same,normalized growth,[4],1
same,normalized growth,[5],0.925
same,normalized growth,[6],1.01
same,normalized growth,[7],0.949
same,normalized growth,[8],1.01
same,normalized growth,[9],0.988
